Screening data deposited in PubChem BioAssay by National Center for Advancing Translational Sciences (NCATS).
PLK1 PBD inh: blocks phosphopeptide binding to human PLK1 polo-box domain; P53350; Plk1 PBD binding of FITC phosphopeptide, fluorescence polarization; Potency, µM, most hits filed as inhibitors; 360,000 compounds, 2.8% hits; AID 720504; note: series mostly up to about 57 µM; nearly all actives have a fitted effect of over 65% in size
Target sequence (P53350 whole entry, looked up, the tested form may be a part): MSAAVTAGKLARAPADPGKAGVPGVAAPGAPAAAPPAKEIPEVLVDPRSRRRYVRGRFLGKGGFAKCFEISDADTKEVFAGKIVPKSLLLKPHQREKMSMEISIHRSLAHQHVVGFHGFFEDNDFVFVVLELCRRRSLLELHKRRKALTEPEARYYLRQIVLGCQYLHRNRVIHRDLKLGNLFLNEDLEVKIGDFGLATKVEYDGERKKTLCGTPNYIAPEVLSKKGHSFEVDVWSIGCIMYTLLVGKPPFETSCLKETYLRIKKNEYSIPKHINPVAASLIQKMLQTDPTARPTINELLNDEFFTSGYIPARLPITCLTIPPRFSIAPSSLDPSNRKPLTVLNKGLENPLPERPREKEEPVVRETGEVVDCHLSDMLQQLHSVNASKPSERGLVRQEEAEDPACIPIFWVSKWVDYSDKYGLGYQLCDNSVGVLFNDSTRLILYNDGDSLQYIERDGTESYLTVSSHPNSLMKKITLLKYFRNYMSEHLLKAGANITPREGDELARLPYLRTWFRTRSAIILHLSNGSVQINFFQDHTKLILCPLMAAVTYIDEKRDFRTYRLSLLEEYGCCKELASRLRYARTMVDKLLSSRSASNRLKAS
G9a inh: G9a (human) methyltransferase inhibition; Q96KQ7; Potency, µM (highest dose often 102 µM), actives largely listed as inhibitors; G9a H3K9 monomethylation, AlphaScreen, 2 h; 350,000 compounds, 8.8% hits; note: nearly all actives have a fitted effect of over 75% in size
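G9a (20 nM) was preincubated 15 min with compound, then reacted 2 h at room temperature with 500 nM biotin-H3K9 peptide and 20 µM SAM. Monomethyl-H3K9 detected by AlphaScreen using anti-H3K9me1 antibody.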
HP1b binding inh: blocks HP1-beta chromodomain binding to methylated histone tails | AlphaScreen HP1-beta / biotin-H3K9me3 peptide binding | 390,000 compounds, 0.56% hits | Potency, µM (highest dose often 114 µM), usual class: inhibitors | P83916; note: nearly all actives have a fitted effect of over 70% in size
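HP1-beta protein (50 nM final) preincubated 30 min at room temperature with biotinylated H3(1-18)K9me3 peptide (50 nM) in PBS pH 7.4, 0.01% Tween-20, then compound added for 30 min. AlphaScreen streptavidin donor/nickel chelate acceptor beads (10 ug/mL final), 30 min dark, luminescence read.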
JMJD2A Tudor inh: JMJD2A Tudor domain (human) inhibition. AID 504339. O75164. 390,000 compounds, 4.4% hits. Potency, µM (highest dose often 114 µM), most hits filed as inhibitors. AlphaScreen JMJD2A-Tudor / H3K4me3 peptide binding; note: nearly all actives have a fitted effect of over 50% in size
VDR inhibitor: vitamin D3 receptor (human) inhibition; P11473; VDR-SRC2-3 peptide fluorescence polarization, 2 h; Potency, µM, hits mostly inhibitors; 400,000 compounds, 0.93% hits; AID 504847
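Two reagent solutions held at 4 deg C in the dark were dispensed, compounds pinned at 23 nl, and the mixture incubated 2 h at room temperature. Read-out: fluorescence polarization of VDR–SRC2-3 peptide binding.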
BAZ2B inh: inhibitors of human BAZ2B bromodomain; Q9UIF8; AlphaScreen BAZ2B-H3K14Ac peptide displacement; Potency, µM (series often up to 114 µM), usual class: inhibitors; 360,000 compounds, 4.4% hits; AID 504333; note: nearly all actives have a fitted effect of over 60% in size
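Compounds, titrated to a top concentration of 110 uM, were incubated 30 min at room temperature with preformed BAZ2B/acetyl-K14 H3 peptide complex (50 nM each). Proximity signal was measured by AlphaScreen after 20 min with beads.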
A number is an active result; – = inactive; ? = inconclusive; · = not tested or not shown; ! = a repeat was not active; [ ] = another dose, or the depositor's remark. Compounds with a hit are over-represented: about 11% of the library has one in this group of screens. Calls come from the whole dose curve; as a rule, active = well fitted curve in the direction sought with a large enough effect; inconclusive = small, poorly fitted or top-dose-only effect, or another doubt; inactive = no such curve, though single readings can be large; an effect the other way counts as inactive or inconclusive.

SMILES	PLK1 PBD inh	G9a inh	HP1b binding inh	JMJD2A Tudor inh	VDR inhibitor	BAZ2B inh
COc1cccc(CNC(=O)[C@@H]2CCCN2C(=O)[C@H]2CCCCN2)c1	–	·	·	·	·	·
COc1cc(NC(=O)c2cc(C)no2)cc(OC)c1OC	–	–	–	–	–	–
O=C1CCCCN1CCC(=O)N1CCCC(Nc2ccc(F)c(F)c2)C1 (stereo not given)	–	·	–	–	–	–
CC1Cc2cc(/C(O)=C3/C(=O)C(=O)N(CCN4CCOCC4)C3c3ccc([N+](=O)[O-])cc3)ccc2O1 (stereo not given)	–	79.4µM	–	?	–	?
O=C(c1ccc(Oc2ccccc2)cc1)c1nc2c(n1O)CCCC2	–	?	–	?	–	?
c1ccc(SCCc2ccncc2)cc1	21.2µM	–[12.7 µM]	–	–	–	–
COC(=O)CCN(c1ccccc1)C(CNS(=O)(=O)c1ccccc1)c1ccccc1 (stereo not given)	·	–	–	–	–	–
CCc1nc(SCC(=O)Nc2ccc(N(C)C)cc2)c2ccccc2n1	–	10µM	–	–	?	–
COc1ccc(NC(=O)CN2CCC(C)CC2)cc1	–	–	–	–	–	–
O=C(NNS(=O)(=O)c1ccccc1Cl)C1COc2ccccc2O1 (stereo not given)	18.9µM	·	–	–	–	·
Cc1ccc(C2=Nc3ccccc3SC(c3cccc([N+](=O)[O-])c3)C2)cc1 (stereo not given)	–	45µM	–	?	–	22µM
CN(Cc1c(F)cccc1Cl)C(=O)c1ccc(NS(=O)(=O)c2ccc3[nH]c(=O)[nH]c3c2)cc1	–	?	–	–	–	–
Cc1cc(NS(=O)(=O)c2ccc(Nc3nc(-c4sc(C)nc4C)cs3)cc2)no1	·	–	·	·	·	–
COc1ccccc1OC(=O)CCc1nc2ccccc2s1	?	50.1µM	–	–	–	?
CCOc1cc(C2C(C#N)=C(N)SC(N)=C2C#N)ccc1OCCN1CCOCC1	27µM	2.5µM	?	45µM	?	–
C#CCOCCOCCOCCNc1nc(N2CCN(C(=O)[C@H]([C@@H](C)CC)n3cc([C@@H](N)CO)nn3)CC2)nc(N2CCN(C(=O)[C@H](CCCCN)n3cc([C@@H](N)C(C)CC)nn3)CC2)n1 (stereo not given in full)	–	–[12.7 µM]	–	50µM	–	50µM
C#CCOCCOCCOCCNc1nc(N2CCN(C(=O)[C@H](CCCCN)n3cc([C@@H](N)[C@H](C)CC)nn3)CC2)nc(N2CCN(C(=O)[C@H](CCC(=O)O)n3cc([C@@H](N)CCCCN)nn3)CC2)n1	–	·	–	?	–	·
O=C1C(=O)N(c2ccccc2)C(c2ccccc2[N+](=O)[O-])/C1=C(\O)c1ccccc1 (stereo not given)	–	?	?	–	–	?
O=C(NC(=S)Nc1cccc2ncccc12)c1ccco1	–	44.7µM	–	–	–	–
c1ccc(CN=C2NN=C(c3ccccc3)CS2)cc1	–	39.8µM	–	?	?	?
Cc1ccc(NC(=S)N2CCc3[nH]c4ccccc4c3C2)cc1	–	·	–	?	–	25µM
Cc1ccc(C(=O)N2CCN(c3cccc(C)c3C)CC2)o1	–	70.8µM	–	–	–	–
COc1ccc(-c2noc(Cn3c(=O)c4ccccc4n(CC(=O)Nc4cccc(C(F)(F)F)c4)c3=O)n2)cc1	·	–	–	–	–	–
O=C(CSc1nnc2c(n1)[nH]c1ccc(F)cc12)Nc1ccccc1F	–	–	–	–	–	–
c1ccc2c(-c3cn4ccccc4n3)c[nH]c2c1	·	–	·	·	·	?
SMILES	PLK1 PBD inh	G9a inh	HP1b binding inh	JMJD2A Tudor inh	VDR inhibitor	BAZ2B inh
CCc1ccc(C(=O)NNC(=S)Nc2ccc(S(N)(=O)=O)cc2)s1	–	7.9µM	–	–[11.4 µM]	–	–
O=C(CSc1ccc2nnc(-c3cccnc3)n2n1)NCc1ccc2c(c1)OCO2	–	?	–	56µM	–	–
CCCCC(=O)N(C)c1c(CC)nc2c(OCC(=O)C(C)(C)C)cccn12	–	·	·	·	·	·
CCc1cccc2c(C(=O)CCl)c[nH]c12	23.8µM	?	–	–	–	–
Cc1ccc(N=Nc2c(N)n[nH]c2N)cc1	–	35µM	–	?	–	?
Cn1cc(/C=C(\NC(=O)c2ccccc2Cl)C(=O)NCCCn2ccnc2)c2ccccc21	–	–[0.0925 µM]	–	–	–	?
CC(=O)NCCCc1ccc(C(=O)COC(=O)CNC(=O)c2ccc3ccccc3c2)cc1	·	·	–	–	–	·
Cc1cc(N=Cc2c(O)n(-c3ccc(C)c(C)c3)c(=O)c3ccccc23)no1	·	–	·	·	·	–
COc1cccc(NC(=O)CSc2nnc(-c3cccc(OC(C)C)c3)n2N)c1	?	25µM	–	56µM	–	–
O=C(c1ccncc1)N1N=C(c2ccc(Cl)cc2)CC1c1ccccc1O (stereo not given)	–	20µM	–	?	–	?
O=C(NCCNc1ccc([N+](=O)[O-])cc1)c1cccc(Br)c1	–	–	–	–	–	–
CSc1nc2sc3c(c2c(=O)n1C1CCCCC1)CCN(C)C3	–	50µM	–	–	–	–
Cc1ccc(S(=O)(=O)NC(=O)C2(C)CCN2C(=O)C2CCCCC2)nc1 (stereo not given)	–	·	·	·	·	·
O=C(O)c1ccc2c(c1)C(=O)N([C@@H](C(=O)O)C(c1ccccc1)c1ccccc1)C2=O	·	–[12.7 µM]	·	–	·	–
CC(C)(C)OC(=O)CNC(=O)c1nc[nH]c1C(=O)N1CCc2ccccc2C1	–	?	–	–	–	–
COc1ccc2c([N+](=O)[O-])c(N3CCOCC3)[nH]c2c1	–	·	·	·	·	·
CC1CC1C(=O)OCC(=O)Nc1ccccc1Oc1ccccc1 (stereo not given)	27µM	–	–	–	–	–
CCOc1ccc(-c2nc(C#N)c(N3CCN(Cc4ccccc4)CC3)o2)cc1	–	10µM	?	?	–	?
CC(CN(C)C)CN1c2ccccc2Sc2ccc(C(F)(F)F)cc21 (stereo not given)	·	–[12.7 µM]	·	·	–	·
Cc1cc(C=O)c(C)n1-c1ccc(Cl)c(C(=O)O)c1	11µM	13µM	40µM	20µM	–	25µM
CN(C)CCn1c(=O)n(Cc2ccccc2)c(=O)c2c3c(sc21)CCCCC3	–	50µM	?	40µM	–	?
O=C(Cc1coc2cc3c(cc12)CCC3)OCc1cc(=O)n2c(n1)sc1ccccc12	–	–[12.7 µM]	?	?	–	50.1µM
COc1ccc2[nH]c3c(=O)n(CCCCC(=O)N4CCC(C(N)=O)CC4)c(=S)[nH]c3c2c1	–	?	–	3.5µM	–	–
O=C(NNS(=O)(=O)c1ccc2ccccc2c1)c1cc(-c2ccccn2)nc2ccccc12	?	79µM	–	–	–	–
